Data from PubChem BioAssay (NCATS).
Records with an inconclusive call do not appear. Values without a mark were called inactive. Unless noted, the call rests on the fitted dose curve.

system: not listed separately; assay: qHTS for Inhibitors of the Functional Ribonucleoprotein Complex (vRNP) of Lymphocytic Choriomeningitis Arenaviruses (LCMV): Viability assay - alamar blue signal for LCMV Primary Screen (AID 1347085; calls by dose curve; tested in HEK293 reporter line; further: nearly all actives have a fitted effect of over 80% in size); conditions: alamar blue viability counter-screen, LCMV vRNP screen cells; series mostly up to 57.5 µM; activity change, negative = lower viability: at the top concentration
On the % scale 0 is the no-effect control and ±100 the full control effect.

| Compound | activity change, negative = lower viability |
| --- | --- |
| O=C/C=C/c1ccc(O)cc1 | -29.6% |
| O=C(CO)c1c[nH]c2ccccc12 | -28.9% |
| CC(C)=CCOc1ccc2ccc(=O)oc2c1 | 3.36% |
| C[C@@H]1CC[C@]2(C(=O)O[C@@H]3O[C@H](CO)[C@@H](O)[C@H](O)[C@H]3O)CC[C@]3(C)C(=CCC4[C@@]5(C)CC[C@H](O[C@@H]6OC[C@H](O)[C@H](O[C@@H]7O[C@H](CO)[C@@H](O)[C@H](O)[C@H]7O)[C@H]6O)C(C)(C)C5CC[C@]43C)C2[C@]1(C)O (stereo partly specified) | 9.2% |
| CC1=CCC[C@H]2[C@H](C1)C(=O)C[C@@H](C)[C@]2(C)CC/C(=C/CO)CO | 15% |
| Cn1cnc2c(ncn2[C@@H]2O[C@H](CO)[C@@H](O)[C@H]2O)c1=N | 6.08% |

target: Nucleoprotein (Lymphocytic choriomeningitis virus (strain Armstrong)) (UniProt P09992); assay: qHTS for Inhibitors of the Functional Ribonucleoprotein Complex (vRNP) of Lymphocytic Choriomeningitis Arenaviruses (LCMV): LCMV Primary Screen - GLuc reporter signal (AID 1347086); conditions: LCMV minigenome vRNP cell assay, Gaussia luciferase reporter; series mostly up to 57.5 µM; activity change, negative = inhibition: at the top concentration; further: nearly all actives have a fitted effect of over 70% in size
Sequence (P09992 whole entry, looked up): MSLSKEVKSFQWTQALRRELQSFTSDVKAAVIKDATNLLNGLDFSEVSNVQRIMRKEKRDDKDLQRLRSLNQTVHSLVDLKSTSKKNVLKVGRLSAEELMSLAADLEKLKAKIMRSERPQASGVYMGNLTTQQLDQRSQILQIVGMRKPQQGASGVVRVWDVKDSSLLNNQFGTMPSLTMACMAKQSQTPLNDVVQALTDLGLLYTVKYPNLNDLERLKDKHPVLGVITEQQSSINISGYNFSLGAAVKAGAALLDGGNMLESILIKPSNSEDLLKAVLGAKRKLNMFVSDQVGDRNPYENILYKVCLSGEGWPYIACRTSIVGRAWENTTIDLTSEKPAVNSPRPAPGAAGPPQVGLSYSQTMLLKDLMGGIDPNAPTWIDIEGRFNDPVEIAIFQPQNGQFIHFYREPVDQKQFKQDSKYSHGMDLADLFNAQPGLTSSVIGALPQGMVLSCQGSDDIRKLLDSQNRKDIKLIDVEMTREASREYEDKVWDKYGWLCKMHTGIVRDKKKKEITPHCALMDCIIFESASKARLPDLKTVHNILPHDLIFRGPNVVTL

| Compound | activity change, negative = inhibition |
| --- | --- |
| CC1CCC[C@H](O)CCCCCc2cc(O)cc(O)c2C(=O)O1 (stereo partly specified) | -1.66% |
| C=C1C[C@H](O[C@@H]2O[C@H](CO)[C@@H](O)[C@H](O)[C@H]2O)[C@@H]2[C@H](OC(=O)[C@H]2C)[C@H]2[C@H](C)[C@@H](O)C[C@@H]12 | 7.04% |
| CCC(C)C(=O)OCCc1ccccc1 (stereo unspecified) | -0.179% [at 115 µM] |
| Cc1coc2c1C(=O)C(=O)c1c-2ccc2c(C)cccc12 | -3.45% |
| CC(C=O)Cc1ccc(C(C)C)cc1 (stereo unspecified) | 28.7% [at 115 µM] |
| COc1cc(C(C)=O)cc(OC)c1O | -5.95% |
| CC1NC(C(=O)O)Cc2c1[nH]c1ccccc21 (stereo unspecified) | 6.07% |
| CCNC(=O)CCCC=CC[C@@H]1[C@H](C=CC(O)CCc2ccccc2)[C@@H](O)C[C@@H]1O (stereo partly specified) | 10.9% |
| CSC(=S)NCc1c[nH]c2ccccc12 | 3.9% |
| NC[C@@H]1O[C@@H](O[C@H]2[C@@H](O)[C@H](O[C@@H]3[C@@H](O)[C@@H](N)C[C@H](N)[C@H]3O[C@H]3O[C@H](CN)[C@@H](O)[C@@H](O)[C@H]3N)O[C@H]2CO)[C@H](N)[C@@H](O)[C@@H]1O | -10.8% |
| C=CC(=O)CCCCC | -0.671% [at 115 µM] |
| C[C@]12CCC3=C4CCC(=O)C=C4CC[C@@H]3[C@H]1CC[C@@]2(O)CC#N | -11.5% |
| CC12C=CC(=O)C=C1CCC1C2CCC2(C)C(C(=O)CO)CCC12 (stereo unspecified) | -3.17% |
| NC(=O)C1=CN(C2OC(COP(=O)(O)OP(=O)(O)OC[C@H]3O[C@@H](n4cnc5c(N)ncnc54)[C@H](OP(=O)(O)O)[C@@H]3O)C(O)C2O)C=CC1 (stereo partly specified) | 3.55% |
| CC(C)(O)C1CC[C@@]2(C)C3CCC4[C@@]5(C)CCCC(C)(C)C5C(O)C[C@]4(C)[C@]3(C)CC[C@@H]12 (stereo partly specified) | 14% |
| CC12CCC(C1)C(C)(C)C2O (stereo unspecified) | -113% [at 115 µM] |
| Cc1c(-c2cccc3c(CCCOc4cccc5ccccc45)c(C(=O)O)n(Cc4cccnc4)c23)c(COc2ccc(N3CCN([S+](=O)([O-])N(C)C)CC3)cc2)nn1C | -3.89% |
| CCCCCc1ccco1 | -6.79% |
| CC1(C)O[C@H]2C[C@@H]3[C@H]4CCC5=CC(=O)C=C[C@]5(C)[C@@]4(F)[C@@H](O)C[C@]3(C)[C@]2(C(=O)CO)O1 | 0.717% |
| C[C@@H]1NC(=O)N[C@@H]1CCCCCC(=O)O | 16.8% |

| Compound | activity change, negative = inhibition |
| --- | --- |
| CC1=CC(=O)CCC1 | 6.9% [at 115 µM] |
| Nc1ccn([C@@H]2O[C@H](CO)[C@@H](OP(=O)(O)O)[C@H]2O)c(=O)n1 | 5.57% |
| CC(C)CNC(=O)/C=C/C=C/CCCCCC/C=C/c1ccc2c(c1)OCO2 | 9.29% |
| CC1=CC2OC3CC4OC(=O)C=CC=CC(C(C)O)OCC(O)C5(C)OC5C(=O)OCC2(CC1O)C4(C)C31CO1 (stereo unspecified) | -126% |
| O=C(O)c1cc(N(Cc2ccccc2O)Cc2ccccc2O)ccc1O | -8.55% |
| CC1=CC(=O)/C(=C(/C)O)C(=O)O1 | -2.34% [at 115 µM] |
| Fc1ccc(C(c2ccc(F)cc2)N2CCN(CC=Cc3ccccc3)CC2)cc1 | 4.66% |
| CC(C)C(=O)COc1c2occc2cc2ccc(=O)oc12 | 12.9% |
| CCCCC/C=C/CC(=O)OC | 28.9% [at 115 µM] |
| O=C(c1ccccc1)N1CCCCC1 | 4.33% |
| COc1ccc(-c2coc3cc(OC(C)=O)c(OC)cc3c2=O)cc1 | -5.95% |
| CC(=O)Nc1ccccc1O | 17.4% [at 115 µM] |
| CC(C)=CCCC(C)CC=O (stereo unspecified) | 11.4% [at 115 µM] |
| CCN1CC2(COC(=O)c3ccccc3N)CCC(OC)C34C5CC6C(OC)CC(O)(C5C6OC)C(O)(C(OC)C23)C14 (stereo unspecified) | 3.02% |
| O=C/C=C/c1ccc(O)cc1 | -37.7% |
| O=C(CO)c1c[nH]c2ccccc12 | -11.8% |
| CC(C)=CCOc1ccc2ccc(=O)oc2c1 | 13.3% |
| C[C@@H]1CC[C@]2(C(=O)O[C@@H]3O[C@H](CO)[C@@H](O)[C@H](O)[C@H]3O)CC[C@]3(C)C(=CCC4[C@@]5(C)CC[C@H](O[C@@H]6OC[C@H](O)[C@H](O[C@@H]7O[C@H](CO)[C@@H](O)[C@H](O)[C@H]7O)[C@H]6O)C(C)(C)C5CC[C@]43C)C2[C@]1(C)O (stereo partly specified) | 0.946% |
| CC1=CCC[C@H]2[C@H](C1)C(=O)C[C@@H](C)[C@]2(C)CC/C(=C/CO)CO | -26.2% |
| Cn1cnc2c(ncn2[C@@H]2O[C@H](CO)[C@@H](O)[C@H]2O)c1=N | 19% |
